Test results from PubChem BioAssay AID1159580 (chemical genetic matrix, 2015).
Out of some 5,500 compounds screened, about 2,000 (36%) were called active. Roughly 18% stayed inconclusive and do not appear here. The list shows a part of the results. A number with no mark means an inactive call. No stated cut-off is given here; in the data, active means normalized growth mostly below about 0.91 (no sharp cut-off); inconclusive means no clear call, values can overlap the other calls; inactive means mostly above about 0.92.

Test: chemical genetic growth profiling, strain panel (AID 1159580);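 further: tested at 20 µM; growth read once vehicle control cultures reached saturation at 30 °C; 1 = growth at the plate median or of vehicle wells; lower values mean less growth of the strain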
Conditions: growth OD

Which normalized growth (S. cerevisiae deletion strains, locus YKL009W, strain mrt4, hits give low values) does the source give for `C#CCCCCCCCCCCCC(O)CC(O)COC(C)=O` (stereo unspecified) here?
The normalized growth was 0.8 (active).

What about the normalized growth (S. cerevisiae deletion strains, locus YKL068W, hits give low values) of the same molecule?
The normalized growth was 0.985.

What about the normalized growth (S. cerevisiae deletion strains, locus YKL085W, strain MDH1 (second series), hits give low values) of the same molecule?
Its normalized growth is 0.964.

And the normalized growth (S. cerevisiae deletion strains, locus YKL085W, strain MDH1, hits give low values)?
The normalized growth was 0.964.

And the normalized growth (S. cerevisiae deletion strains, locus YKL160W, strain elf1, hits give low values)?
Its normalized growth is 0.864 (active).

What about the normalized growth (S. cerevisiae deletion strains, locus YKL190W, strain CNB1, hits give low values) of the same molecule?
Its normalized growth is 0.986.

And the normalized growth (S. cerevisiae deletion strains, locus YKR001C, strain vps1, hits give low values)?
Its normalized growth is 0.871 (active).

And the normalized growth (S. cerevisiae deletion strains, locus YKR026C, strain gcn3, hits give low values)?
Its normalized growth is 0.843 (active).

And the normalized growth (S. cerevisiae deletion strains, locus YKR091W, strain srl3, hits give low values)?
The normalized growth was 0.996.

And the normalized growth (S. cerevisiae deletion strains, locus YLL001W, strain dnm1, hits give low values)?
Its normalized growth is 0.913.

What about the normalized growth (S. cerevisiae deletion strains, locus YLL026W, hits give low values) of the same molecule?
The normalized growth was 0.344 (active).

And the normalized growth (S. cerevisiae deletion strains, locus YLL041C, strain sdh2, hits give low values)?
Its normalized growth is 0.542 (active).

And the normalized growth (S. cerevisiae deletion strains, locus YLR027C, strain aat2, hits give low values)?
The normalized growth was 0.478 (active).

And the normalized growth (S. cerevisiae deletion strains, locus YLR039C, strain RIC1, hits give low values)?
The normalized growth was 0.976.

What about the normalized growth (S. cerevisiae deletion strains, locus YLR058C, strain SHM2, hits give low values) of the same molecule?
Its normalized growth is 0.965.

What about the normalized growth (S. cerevisiae deletion strains, locus YLR102C, strain apc9, hits give low values) of the same molecule?
Its normalized growth is 0.968.

What about the normalized growth (S. cerevisiae deletion strains, locus YLR113W, strain HOG1, hits give low values) of the same molecule?
The normalized growth was 0.94.

And the normalized growth (S. cerevisiae deletion strains, locus YLR221C, strain rsa3, hits give low values)?
Its normalized growth is 0.305 (active).

What about the normalized growth (S. cerevisiae deletion strains, locus YLR258W, strain gsy2, hits give low values) of the same molecule?
The normalized growth was 0.493 (active).

What about the normalized growth (S. cerevisiae deletion strains, locus YLR262C, strain YPT6 (second series), hits give low values) of the same molecule?
Its normalized growth is 0.726 (active).

What about the normalized growth (S. cerevisiae deletion strains, locus YLR262C, strain YPT6, hits give low values) of the same molecule?
The normalized growth was 0.962.

And the normalized growth (S. cerevisiae deletion strains, locus YLR268W, strain sec22, hits give low values)?
The normalized growth was 0.927.

What about the normalized growth (S. cerevisiae deletion strains, locus YLR320W, strain mms22, hits give low values) of the same molecule?
Its normalized growth is 0.647 (active).

What about the normalized growth (S. cerevisiae deletion strains, locus YLR330W, strain CHS5, hits give low values) of the same molecule?
Its normalized growth is 0.981.

What about the normalized growth (S. cerevisiae deletion strains, locus YLR342W, strain FKS1 (second series), hits give low values) of the same molecule?
The normalized growth was 0.856.

What about the normalized growth (S. cerevisiae deletion strains, locus YLR342W, strain FKS1, hits give low values) of the same molecule?
Its normalized growth is 0.647 (active).

And the normalized growth (S. cerevisiae deletion strains, locus YLR357W, strain rsc2, hits give low values)?
The normalized growth was 0.958.

And the normalized growth (S. cerevisiae deletion strains, locus YLR370C, strain arc18, hits give low values)?
Its normalized growth is 0.994.

And the normalized growth (S. cerevisiae deletion strains, locus YLR371W, strain rom2, hits give low values)?
Its normalized growth is 0.958.

What about the normalized growth (S. cerevisiae deletion strains, locus YLR384C, strain iki3, hits give low values) of the same molecule?
Its normalized growth is 0.967.

What about the normalized growth (S. cerevisiae deletion strains, locus YLR418C, strain cdc73, hits give low values) of the same molecule?
The normalized growth was 0.861.

And the normalized growth (S. cerevisiae deletion strains, locus YML016C, strain PPZ1, hits give low values)?
Its normalized growth is 0.978.

And the normalized growth (S. cerevisiae deletion strains, locus YML032C, strain rad52, hits give low values)?
The normalized growth was 0.868 (active).

And the normalized growth (S. cerevisiae deletion strains, locus YML120C, strain ndi1, hits give low values)?
Its normalized growth is 0.171 (active).

What about the normalized growth (S. cerevisiae deletion strains, locus YML124C, strain tub3, hits give low values) of the same molecule?
Its normalized growth is 0.972.

And the normalized growth (S. cerevisiae deletion strains, locus YMR058W, strain fet3, hits give low values)?
The normalized growth was 0.749 (active).

What about the normalized growth (S. cerevisiae deletion strains, locus YMR078C, strain ctf18, hits give low values) of the same molecule?
Its normalized growth is 0.954.

And the normalized growth (S. cerevisiae deletion strains, locus YMR125W, strain sto1, hits give low values)?
The normalized growth was 0.908.

What about the normalized growth (S. cerevisiae deletion strains, locus YMR129W, hits give low values) of the same molecule?
Its normalized growth is 0.316 (active).

What about the normalized growth (S. cerevisiae deletion strains, locus YMR205C, strain PFK2, hits give low values) of the same molecule?
The normalized growth was 0.507 (active).

What about the normalized growth (S. cerevisiae deletion strains, locus YMR223W, strain ubp8, hits give low values) of the same molecule?
Its normalized growth is 0.889 (active).

What about the normalized growth (S. cerevisiae deletion strains, locus YMR231W, strain pep5, hits give low values) of the same molecule?
Its normalized growth is 1.01.

What about the normalized growth (S. cerevisiae deletion strains, locus YMR263W, strain SAP30, hits give low values) of the same molecule?
The normalized growth was 0.966.

And the normalized growth (S. cerevisiae deletion strains, locus YMR307W, strain GAS1, hits give low values)?
Its normalized growth is 0.885.

What about the normalized growth (S. cerevisiae deletion strains, locus YNL067W, strain RPL9B, hits give low values) of the same molecule?
Its normalized growth is 0.928.

And the normalized growth (S. cerevisiae deletion strains, locus YNL071W, strain lat1, hits give low values)?
The normalized growth was 0.208 (active).

What about the normalized growth (S. cerevisiae deletion strains, locus YNL128W, strain TEP1, hits give low values) of the same molecule?
Its normalized growth is 0.961.

And the normalized growth (S. cerevisiae deletion strains, locus YNL153C, strain GIM3, hits give low values)?
Its normalized growth is 0.994.

And the normalized growth (S. cerevisiae deletion strains, locus YNL183C, strain NPR1, hits give low values)?
Its normalized growth is 0.954.

What about the normalized growth (S. cerevisiae deletion strains, locus YNL209W, strain ssb2, hits give low values) of the same molecule?
Its normalized growth is 0.886 (active).

What about the normalized growth (S. cerevisiae deletion strains, locus YNL233W, strain BNI4, hits give low values) of the same molecule?
The normalized growth was 0.906.

And the normalized growth (S. cerevisiae deletion strains, locus YNL248C, strain rpa49, hits give low values)?
Its normalized growth is 0.84 (active).

And the normalized growth (S. cerevisiae deletion strains, locus YNL250W, strain rad50, hits give low values)?
Its normalized growth is 0.946.

And the normalized growth (S. cerevisiae deletion strains, locus YNL271C, strain bni1, hits give low values)?
Its normalized growth is 0.942.

What about the normalized growth (S. cerevisiae deletion strains, locus YNL298W, strain CLA4, hits give low values) of the same molecule?
The normalized growth was 0.786 (active).

What about the normalized growth (S. cerevisiae deletion strains, locus YNL307C, strain MCK1, hits give low values) of the same molecule?
The normalized growth was 0.744 (active).

And the normalized growth (S. cerevisiae deletion strains, locus YNL322C, strain KRE1 (second series), hits give low values)?
Its normalized growth is 0.633 (active).

And the normalized growth (S. cerevisiae deletion strains, locus YNL322C, strain KRE1, hits give low values)?
The normalized growth was 0.98.

And the normalized growth (S. cerevisiae deletion strains, locus YNR049C, strain mso1, hits give low values)?
The normalized growth was 1.01.

And the normalized growth (S. cerevisiae deletion strains, locus YNR052C, strain pop2, hits give low values)?
Its normalized growth is 0.896 (active).

And the normalized growth (S. cerevisiae deletion strains, locus YOL006C, strain TOP1, hits give low values)?
Its normalized growth is 0.85.

What about the normalized growth (S. cerevisiae deletion strains, locus YOL012C, strain htz1) of the same molecule?
The normalized growth was 1.07.

What about the normalized growth (S. cerevisiae deletion strains, locus YOL147C, strain pex11, hits give low values) of the same molecule?
The normalized growth was 0.953.

What about the normalized growth (S. cerevisiae deletion strains, locus YOR001W, strain rrp6, hits give low values) of the same molecule?
The normalized growth was 0.397 (active).

What about the normalized growth (S. cerevisiae deletion strains, locus YOR061W, strain CKA2, hits give low values) of the same molecule?
Its normalized growth is 0.893.

What about the normalized growth (S. cerevisiae deletion strains, locus YOR069W, strain VPS5, hits give low values) of the same molecule?
Its normalized growth is 0.992.

What about the normalized growth (S. cerevisiae deletion strains, locus YOR070C, strain gyp1, hits give low values) of the same molecule?
The normalized growth was 0.878 (active).

And the normalized growth (S. cerevisiae deletion strains, locus YOR080W, strain dia2, hits give low values)?
The normalized growth was 0.952.

What about the normalized growth (S. cerevisiae deletion strains, locus YOR083W, strain WHI5, hits give low values) of the same molecule?
Its normalized growth is 0.866 (active).

What about the normalized growth (S. cerevisiae deletion strains, locus YOR106W, strain vam3, hits give low values) of the same molecule?
Its normalized growth is 0.442 (active).

What about the normalized growth (S. cerevisiae deletion strains, locus YOR136W, strain idh2, hits give low values) of the same molecule?
Its normalized growth is 0.934.

What about the normalized growth (S. cerevisiae deletion strains, locus YOR144C, strain elg1, hits give low values) of the same molecule?
The normalized growth was 0.973.

And the normalized growth (S. cerevisiae deletion strains, locus YOR184W, strain ser1, hits give low values)?
The normalized growth was 0.774 (active).

And the normalized growth (S. cerevisiae deletion strains, locus YOR231W, strain MKK1, hits give low values)?
The normalized growth was 1.01.

And the normalized growth (S. cerevisiae deletion strains, locus YOR265W, strain rbl2, hits give low values)?
The normalized growth was 0.926 (active).

And the normalized growth (S. cerevisiae deletion strains, locus YOR270C, strain vph1, hits give low values)?
Its normalized growth is 0.506 (active).

What about the normalized growth (S. cerevisiae deletion strains, locus YOR290C, strain snf2, hits give low values) of the same molecule?
Its normalized growth is 0.899.

What about the normalized growth (S. cerevisiae deletion strains, locus YOR316C, strain cot1, hits give low values) of the same molecule?
The normalized growth was 0.969.

What about the normalized growth (S. cerevisiae deletion strains, locus YPL051W, strain arl3, hits give low values) of the same molecule?
The normalized growth was 0.831 (active).

And the normalized growth (S. cerevisiae deletion strains, locus YPL055C, strain LGE1, hits give low values)?
The normalized growth was 0.904.

And the normalized growth (S. cerevisiae deletion strains, locus YPL078C, strain atp4, hits give low values)?
Its normalized growth is 0.829 (active).

And the normalized growth (S. cerevisiae deletion strains, locus YPL106C, strain sse1, hits give low values)?
The normalized growth was 0.58 (active).

What about the normalized growth (S. cerevisiae deletion strains, locus YPL240C, strain hsp82, hits give low values) of the same molecule?
The normalized growth was 0.342 (active).

What about the normalized growth (S. cerevisiae deletion strains, locus YPL241C, strain CIN2, hits give low values) of the same molecule?
The normalized growth was 0.983.

What about the normalized growth (S. cerevisiae deletion strains, locus YPL256C, strain CLN2, hits give low values) of the same molecule?
Its normalized growth is 0.981.

And the normalized growth (S. cerevisiae deletion strains, locus YPR119W, strain clb2, hits give low values)?
Its normalized growth is 0.97.

And the normalized growth (S. cerevisiae deletion strains, locus YPR141C, strain kar3, hits give low values)?
Its normalized growth is 0.979.

And the normalized growth (S. cerevisiae deletion strains, locus YPR163C, strain tif3, hits give low values)?
Its normalized growth is 0.961.

What about the normalized growth (S. cerevisiae deletion strains, locus YPR167C, strain met16, hits give low values) of the same molecule?
The normalized growth was 0.969.

What about the normalized growth (S. cerevisiae deletion strains, strain wtn01, hits give low values) of the same molecule?
Its normalized growth is 0.928.

What about the normalized growth (S. cerevisiae strains, strain wild type, hits give low values) of the same molecule?
Its normalized growth is 0.97.
